An excerpt weighted towards active compounds, which were near 6.6% of everything screened.
BoNT F protease – BoNT/F light chain protease inhibitors, primary screen, biochemical, flow cytometry, MLPCN library; Botulinum neurotoxin type F light chain protease (Clostridium botulinum); Multiplex microsphere protease cleavage assay; inhibition, % at 10 µM; 360,000 tested, 0.22% active; AID 588497, 2011; in the data active = inhibition above about 35%, passing the limit was not always enough; inconclusive = no clear call, values can overlap the other calls; also: plate controls were buffer without enzyme for full effect and enzyme alone for no effect
GDH-TPI counter – GDH-TPI coupling enzyme inhibitors, primary screen, artefact control for M. tuberculosis FBA inhibitor project, biochemical, absorbance, full deck. GDH-TPI coupled enzyme counterscreen, NADH absorbance. inhibition, % at 4.8 µM. 360,000 tested, 1.2% active. AID 588335, 2011; in the data active = inhibition above about 30%;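 also: 0% = DMSO wells and 100% = wells lacking the enzyme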
FBA Mtb inh – Mtb FBA enzyme inhibitors, primary screen, biochemical, fluorescence, strain H37Rv; Fructose-bisphosphate aldolase (Mycobacterium tuberculosis (strain ATCC 25618 / H37Rv)), …; purified M. tuberculosis FBA, fluorescence read-out; inhibition, % at 1 µM; 360,000 tested, 2.3% active; in the data active = inhibition above about 27%;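 also: 0% = vehicle and 100% = reference inhibitor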
Target sequence (P9WQA3 whole entry, looked up): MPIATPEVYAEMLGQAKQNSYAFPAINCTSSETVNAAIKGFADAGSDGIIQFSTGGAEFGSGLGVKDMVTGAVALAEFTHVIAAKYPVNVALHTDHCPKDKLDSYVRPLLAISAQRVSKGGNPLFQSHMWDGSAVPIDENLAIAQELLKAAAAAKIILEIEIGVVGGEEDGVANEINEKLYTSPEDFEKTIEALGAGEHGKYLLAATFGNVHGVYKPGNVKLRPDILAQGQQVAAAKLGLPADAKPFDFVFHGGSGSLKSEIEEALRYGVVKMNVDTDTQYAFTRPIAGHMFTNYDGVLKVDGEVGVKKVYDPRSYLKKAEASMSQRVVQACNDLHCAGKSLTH
Anthrax LF prot – Bacillus anthracis LF protease inhibitors, primary screen, biochemical, multiplex microsphere, MLPCN library; multiplex microsphere protease cleavage assay; inhibition, % at 10 µM; 360,000 tested, 0.12% active; also: plate controls were buffer without enzyme for full effect and enzyme alone for no effect
BoNT-A LC inh2 – BoNT/A light chain protease inhibitors, primary screen, biochemical, flow cytometry, MLPCN library. multiplex microsphere protease substrate cleavage. inhibition, % at 10 µM. 360,000 tested, 0.17% active. AID 588499, 2011; also: plate controls were buffer without enzyme for full effect and enzyme alone for no effect
Autofluor counter – counter-screen for toxin protease inhibitors: compound fluorescence. compound autofluorescence counterscreen, microsphere flow cytometry; stronger effect = higher value. fluorescence intensity (no concentration beside the values). 360,000 tested, 3.1% active; in the data active = fluorescence intensity above about 16000; inconclusive = no clear call, values can overlap the other calls
An asterisk follows results filed as active; ? = inconclusive; . = no result shown; + = active, no number. Rule as the data show it, unless noted: active = inhibition above about 30%; inconclusive = no clear call, values can overlap the other calls; inactive = below that.

SMILES | BoNT F protease | GDH-TPI counter | FBA Mtb inh | Anthrax LF prot | BoNT-A LC inh2 | Autofluor counter
O=C(Nc1ccc(NS(=O)(=O)c2ccccc2)cc1)c1ccccc1Cl | 4 | -3 | 3 | 0 | 0 | 3771
Brc1cccc(Cn2c(-c3cncs3)nc3ccccc32)c1 | -2 | 11 | -3 | -2 | ? | 22203*
Cc1sc(NC(=O)c2ccco2)c(CN2CCN(c3ccccc3)CC2)c1C | -3 | 16 | -1 | -5 | 0 | 20298*
CS(=O)(=O)N(CC(=O)N1CCCC1)C1CCCCC1 | -4 | 4 | 0 | -4 | 0 | 4043
CC(OC(=O)CC1CCCC1)C(=O)Nc1ccc(S(N)(=O)=O)cc1 (stereo unspecified) | 13 | 4 | -1 | -2 | 3 | 5071
CS(=O)(=O)N1CCN(C(=O)c2c(F)cccc2F)CC1 | -3 | -3 | 1 | -1 | -1 | 23941*
Cc1ccc(O)c(C(=O)c2cc(C#N)c(=O)n(-c3c(C)n(C)n(-c4ccccc4)c3=O)c2)c1 | 0 | 24 | -5 | -1 | -1 | 16705*
Clc1ccc(Cn2c(-c3cccnc3Cl)nc3ccccc32)cc1 | 0 | -1 | 2 | -3 | 1 | 8232
O=C1CC(SCCO)C(=O)N1c1ccccc1 (stereo unspecified) | -2 | 19 | 1 | -2 | -1 | 23642*
O=C(N/N=C\c1ccc(O)c([N+](=O)[O-])c1)C1COc2ccccc2O1 (stereo unspecified) | -12 | 70* | -7 | -2 | -3 | 6353
CCOC(=O)CSc1ncc(OC)c(Sc2ccc(Cl)cc2)n1 | 0 | -1 | -2 | -16 | ? | 21505*
Cn1cnnc1Sc1nc([N+](=O)[O-])nn1C | -1 | 7 | 0 | 1 | 0 | 2226
CN(Cc1ccccc1)C(=O)CCn1c(=O)c2cccn2c2cccnc21 | 5 | 7 | 2 | -3 | 0 | 4487
C/C(=N\Nc1ccccn1)c1ccc(Br)s1 | ? | 38* | 0 | 11 | -1 | 3243
CCS(=O)(=O)C(=C(Nc1ccc(OC)cc1)Nc1ccc(OC)cc1)S(=O)(=O)CC | -8 | 12 | -1 | -7 | -2 | 22992*
CCc1ccc(N2C(=O)c3sc4nnc(C)c(=O)n4c3C2=O)cc1 | 7 | 1 | -1 | -1 | 3 | 20580*
O=C(Nc1ccc(S(=O)(=O)Nc2ncccn2)cc1)c1ccc(Br)s1 | -5 | 21 | -1 | -2 | -2 | 16878*
c1ccc2nc3c(nc2c1)c1ccccc1n3CCN1CCOCC1 | -5 | 15 | -1 | 9 | 11 | 10550
O=c1c(Cl)c(N/N=C/c2ccc(Br)cc2)cnn1-c1ccccc1 | 13 | 56* | 3 | 3 | 0 | 3404
COc1cc(C(=O)N2CCc3ccccc32)ccc1OCc1c(C)noc1C | 1 | -4 | 4 | 4 | 0 | 5616
Cc1cc(=O)oc2cc(OCC(=O)NCC3CCCO3)ccc12 (stereo unspecified) | -7 | 4 | 11 | -3 | -1 | 2834
COc1ccccc1C(=O)COC(=O)CCCN=C1NS(=O)(=O)c2ccccc21 | ? | 1 | 1 | 10 | 1 | 6256
O=C(CCCCn1c(=S)[nH]c2ccsc2c1=O)NCc1ccco1 | -4 | 15 | 1 | -9 | -1 | 16657*
CCCCCN(C(=O)CCC(=O)OCCOc1ccc(OCC)cc1)c1c(N)n(CCCC)c(=O)[nH]c1=O | 8 | 1 | 11 | 2 | 0 | ?
NC(=O)c1cc(NC(=O)c2ccc(NS(=O)(=O)c3cccs3)cc2)cc(C(N)=O)c1 | -2 | 1 | 4 | -1 | -1 | 4428
SMILES | BoNT F protease | GDH-TPI counter | FBA Mtb inh | Anthrax LF prot | BoNT-A LC inh2 | Autofluor counter
c1ccc(-c2nc3ccccc3[nH]2)nc1 | 0 | 0 | 6 | 0 | -1 | 2067
COc1ccc(C2=NOC(C(=O)NCc3ccc(F)cc3)C2)cc1 (stereo unspecified) | 2 | -2 | 0 | -4 | 0 | 10404
C/C(=N\Nc1ccc(C(=O)O)cc1)c1ccc(Br)cc1 | -1 | 56* | 2 | -1 | 0 | 4266
COc1cnc(-c2ccccn2)nc1Sc1c(Cl)cccc1Cl | 5 | 18 | -2 | -5 | 3 | 14862
COc1ccc2cc3cc(C(=O)NCCCN4CCOCC4)oc3nc2c1 | -19 | 33* | + | -3 | 0 | 2791
COc1cc(C(=O)N2CCCC(c3nc(-c4cccs4)no3)C2)cc(OC)c1OC (stereo unspecified) | -4 | 10 | 3 | -9 | -5 | 17019*
Cc1ccccc1C(=O)NCCNc1ccc([N+](=O)[O-])cc1 | -3 | 3 | -10 | -6 | 0 | 4236
Cc1cc(NC(=O)c2ccc(NC(=O)CC(C)C)cc2)no1 | 9 | -8 | 0 | -4 | 5 | 19975*
CC1=C(C(=O)OC(C)C)C(c2cccc(F)c2)n2ncnc2N1 (stereo unspecified) | -3 | 14 | 0 | 4 | -1 | 6449
CCCCn1nnnc1NCc1cccs1 | 7 | -11 | 1 | -1 | 3 | 19115*
O=C(Nc1cccc(F)c1)C1CCCN1S(=O)(=O)c1cccc2cccnc12 (stereo unspecified) | 4 | 0 | 2 | 4 | 0 | 5537
CCOC(=O)/C(=C/C=C/c1ccccc1)NC(=O)c1ccccc1 | -2 | 30 | 1 | 1 | -1 | 2589
C[C@@H]1C(c2cccc(Cl)c2)=NN(c2ccccc2)[C@H]1C(=O)N1CCOC1=O | 2 | 15 | 16 | -2 | 0 | 4175
CCCCn1c(N)c(N(Cc2ccccc2)C(=O)COc2ccccc2F)c(=O)[nH]c1=O | -3 | -5 | 0 | -2 | 0 | 5943
O=C(NCCc1ccccc1)c1nc2c(nnn2Cc2ccccc2Cl)c(=O)[nH]1 | -4 | 11 | 2 | -5 | -2 | 16657*
O=C(NCCCCNC(=O)c1ccc(Cl)s1)c1ccc(Cl)s1 | 4 | 3 | 4 | 0 | 0 | 3266
CC1(C)CC(N2CCCC2)=CC(=[N+]2CCCCC2)C1 | 2 | 29 | -2 | -1 | 0 | 2197
CC(C)Oc1ccc(C2c3c(oc4ccccc4c3=O)C(=O)N2CCCN2CCOCC2)cc1 (stereo unspecified) | -3 | -6 | 5 | -1 | ? | 24300*
Cc1cc(NC(=O)CCCC(=O)N(CC(=O)NCCc2ccccc2)Cc2ccc(F)cc2)no1 | -4 | 2 | -1 | -5 | -3 | 20415*
COc1cnc(-c2ccccn2)nc1Sc1ccccc1Cl | -6 | 8 | 1 | -4 | -2 | 16715*

Assay outcomes from PubChem.
